Hits are enriched below; roughly 10% of the tested compounds scored in any of these assays.
NS1 inh: influenza NS1 inhibition; Potency, µM (titrated, usually from 46.1 µM), for the others: at the top dose activity, positive = more growth; 270,000 compounds, 0.4% hits; calls by dose curve; note: actives are rising curves; nearly all actives have a fitted effect of over 50% in size
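Compounds were scored for reversing the slow growth caused by influenza A NS1 in S. cerevisiae, measured by optical density at 600 nm. Assay medium contained 2% galactose at pH 6.0; NS1-free yeast of the same strain were the positive control.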
Pf growth 96h: P. falciparum growth inhibition at 96 hour, primary screen for plastid delayed-death inhibitors; P. falciparum luciferase reporter growth, 96 h; Potency, µM (top dose mostly 28.7 µM), without a hit: at the top dose activity change, negative = inhibition, most hits filed as inhibitors; 320,000 compounds, 6.9% hits; AID 504834; note: % is set by controls: 0 for no effect and ±100 for the full control effect
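96 h incubation, 37 C, 5% CO2, of luciferase-reporter P. falciparum-infected RBCs (2% hematocrit, 0.05% parasitemia final) with test compounds; endpoint luminescence.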
Pf growth 48h: inhibits P. falciparum growth in the first generation, 48 h; Potency, µM (series often up to 28.7 µM), for inactives: top-dose activity change, negative = inhibition, actives largely listed as inhibitors; P. falciparum luciferase growth in erythrocytes, 48 h; 310,000 compounds, 5.9% hits; AID 504832; note: % is set by controls: 0 for no effect and ±100 for the full control effect
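Parasite viability was followed by luminescence of a genomically integrated firefly luciferase. Cultures held 0.1% parasitemia at 2% hematocrit (final), incubated under 5% CO2 at 37 C.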
SARS PLP yeast: blocks SARS-CoV papain-like protease in a yeast assay; 330,000 compounds, 0.19% hits; AID 485353; Potency, µM (titrated, usually from 32.9 µM), for the others: top-dose activity, positive = growth rescue, usual class: activators; S. cerevisiae expressing SARS-CoV PLpro, growth rescue; calls by dose curve; note: 0% is about no effect; nearly all actives have a fitted effect of over 55% in size
The depositor's hits bear a star; ? = inconclusive; / = no result shown; ! = not confirmed by another sample. Unless noted, calls come from the whole dose curve; as a rule, active = well fitted inhibition curve with a large enough effect; inconclusive = small, poorly fitted or top-dose-only effect, or another doubt; inactive = no such curve, though single readings can be large or run the other way. Potency is the fitted concentration of half-maximal effect.

SMILES | NS1 inh | Pf growth 96h | Pf growth 48h | SARS PLP yeast
O=C(NC(=S)NC1CCS(=O)(=O)C1)c1cccs1 (stereo not drawn) | 14.7% | 7.5% | 2.3% | -0.8%
COC(=O)[C@@H]1[C@@H]2C[C@H]3c4[nH]c5cc(OC)ccc5c4CCN3C[C@@H]2C[C@H](OC(=O)/C=C\c2cc(OC)c(OC)c(OC)c2)[C@H]1OC | / | ? | 5.1µM* | /
O=C(O)[C@H](Cc1c[nH]c2ccccc12)N1C(=O)c2ccccc2C1=O | 8.3% | / | / | /
COC(=O)C1C(O)CCC2CN3CCc4c([nH]c5ccccc45)C3CC21 (stereo not drawn) | ? | 24.0% | 6.5% | -0.1%
CC(C)C(c1nnnn1Cc1ccccc1)N(Cc1ccco1)Cc1cccs1 (stereo not drawn) | 0.7% | 19.7% | ? | -24.6%
CCCN(C(=O)c1cccc(-n2cccc2)c1)c1c(N)n(Cc2ccccc2)c(=O)[nH]c1=O | / | 1.2% | ? | 0.5%
Cc1sc2ncnc(N3CCC(C(=O)Nc4ccc(S(N)(=O)=O)cc4)CC3)c2c1C | / | ? | ? | 1.1%
CCOc1ccc(NC(=O)c2cn(-c3ccc(OCC)cc3)c(=O)c3cc(OC)c(OC)cc23)cc1 | 26.9% | 3.29µM* | ? | -6.3%
COc1cc(OC)cc(C(=O)NNC(=O)NC2CCCCC2)c1 | 3.9% | 10.4µM* | -9.4% | 9.5%
Oc1c(Br)cc(Br)c2cccnc12 | / | 9.53µM* | ? | /
Cc1ccc(S(=O)(=O)NCc2ccc(N3CCN(C(=O)OC(C)(C)C)CC3)cc2)cc1 | -12.8% | 4.15µM* | 13.1µM* | -0.7%
Fc1cccc(Cc2noc(CN3CCCCC3c3ccccn3)n2)c1 (stereo not drawn) | 3.5% | 8.28µM* | -23.8% | 0.6%
CN1c2ccc([N+](=O)[O-])cc2CC2(C(=O)NC(=O)N(c3ccccc3)C2=O)C1c1ccccc1 (stereo not drawn) | 23.8% | 2.94µM* | 3.29µM* | 3.1%
Cc1ccc(-c2nc(CS(=O)(=O)CC(=O)NCCN3CCCC3)c(C)o2)cc1 | 13.8% | -23.0% | ? | 4.3%
Cc1nc(-c2ccc(F)cc2)c(CC(=O)N(C)CC(=O)Nc2ccccc2C(F)(F)F)s1 | / | -3.0% | -9.3% | 0.2%
CCOc1ccc(NS(=O)(=O)c2ccc3c(c2)n(C)c(=O)n3C)cc1 | 3.8% | ? | -1.7% | -1.1%
Cc1c(C(=O)c2ccc(F)cc2)c2ccccn2c1CCc1ccccn1 | -11.9% | 4.15µM* | 0.0% | -5.4%
CC(=O)Nc1ccccc1P(=O)(c1ccccc1)c1ccccc1OC(C)=O (stereo not drawn) | -0.9% | 61.6% | -19.5% | 0.1%
Cc1ccccc1NC(=O)C(C)N1C(=O)c2ccccc2C1=O (stereo not drawn) | ? | 2.94µM* | -10.9% | 6.2%
CC[C@@H](C)[C@@H](C(=O)N1CCN(C(=O)OC(C)(C)C)CC1)n1cc(CCCN=C(NC(=O)OC(C)(C)C)NC(=O)OC(C)(C)C)nn1 | 0.0% | ? | ? | 0.7%
Cc1cc(C(=O)CCC(=O)N(C)CC(=O)Nc2ccc(OC(F)(F)F)cc2)c(C)s1 | / | -29.2% | ? | 3.6%
CCNc1nc(NCC)nc(N(C)/N=C/c2ccco2)n1 | -4.9% | 1.47µM* | ? | -1.0%
CCC1CCCCN1CCCNC(=O)Cn1cnc2sc(C)c(S(=O)(=O)N3CC(C)CC(C)C3)c2c1=O (stereo not drawn) | 6.2% | 2.1% | ? | -0.1%
COc1ccc(C(=O)CNC2=NCCC2)cc1 | / | -2.8% | 9.4% | 2.4%
CC(C)c1ccc(CN2CCN(C(=O)CSc3nnnn3C3CC3)CC2)cc1 | / | 11.7µM* | 7.38µM* | -1.6%
SMILES | NS1 inh | Pf growth 96h | Pf growth 48h | SARS PLP yeast
Cc1cccc(NS(=O)(=O)c2ccc(C)c(NS(=O)(=O)c3cccs3)c2)c1 | / | 30.9% | -0.5% | 7.4%
O=C(NCC1CC1)c1ccc(Nc2nc3ccc(Br)cc3[nH]2)cc1 | 4.3% | 11.7µM* | ? | -1.1%
Cn1c(CC(=O)Nc2ccccc2F)nnc1SCC(=O)Nc1ccccc1Br | -61.1% | 44.1% | 4.7% | -0.1%
Cc1cc(C)c(C#N)c(N2CCCC(C(N)=O)C2)n1 (stereo not drawn) | 2.4% | 11.7µM* | -15.3% | 13.0%
COCc1cc(CN2CCN(C)CC2)c(O)c2ncccc12 | ? | 8.28µM* | / | ?
O=C(COC(=O)c1cccc(F)c1)Nc1ccc(Cl)cn1 | / | / | / | 1.3%
COC(=O)c1c(Cl)c2n3ccccc3c(C)c(-c3ccccc3)c-2c1C(=O)OC | 20.6% | 10.4µM* | ? | 10.8%
CCOC(=O)c1ccc(NC(=O)C(C)Sc2nc(O)c(-c3ccccc3)c(=O)[nH]2)cc1 (stereo not drawn) | 5.7% | 1.5% | 13.2% | 0.0%
Cc1cc(C)c(C#N)c(Sc2nnnn2-c2ccccc2)n1 | 4.6% | 2.33µM* | -3.4% | -0.4%
COc1cc(NC(=O)COc2cc(O)c3c(c2)OC(C)(C)CC3=O)cc(OC)c1OC | -4.3% | 4.15µM* | ? | 1.4%
Cc1cccc(C)c1NC(=O)COC(=O)CCc1c[nH]c2ccccc12 | / | 6.57µM* | 3.7µM* | 6.2%
Cn1ncc(Cl)c1C(=O)N1CCN(c2ccc(F)cc2)CC1 | 2.9% | 13.6% | 0.0% | 9.2%
Cc1cc(C)c(-c2csc(NC(=O)C3=COCCO3)n2)c(C)c1 | / | ? | 9.28µM* | -26.7%
Cc1cc(C)n2cc(CSc3nnnn3-c3ccccc3)nc2n1 | ? | 8.28µM* | -21.6% | -3.5%
O=C(Cc1cccc2ccccc12)NCC(=O)Nc1ccccc1F | -0.3% | 42.3% | -9.0% | 21.8%
Cc1ccc(OCCCn2ccnc2)c([N+](=O)[O-])c1 | 1.1% | 6.57µM* | -6.5% | -7.5%
COc1ccccc1CC(NC(C)=O)C(=O)NC1CCN(C(=O)c2ccc(C)cc2)CC1 (stereo not drawn) | -1.7% | ? | 11.3% | -2.0%
Cc1cc2nc(NC3=NCN(CCCN4CCOCC4)CN3)nc(C)c2cc1C | -5.1% | / | / | /
COc1ccc(C2CC(=O)Oc3c(C(CCN4CCCC(C)C4)c4ccc(N(C)C)cc4)c(OC)cc(OC)c32)cc1 (stereo not drawn) | -33.6% | ? | ? | 1.7%
CCOC(=O)Cn1c(=O)oc2cc(S(=O)(=O)NCc3cccs3)ccc21 | 3.9% | 13.1µM* | / | 0.4%
Oc1c(CN2CCN(c3ccccc3)CC2)cc(Br)c2cccnc12 | -38.0% | ? | 1.85µM* | ?
Cc1nc(-c2ccc(F)cc2)c(CC(=O)N2CCN(S(=O)(=O)c3ccccc3Br)CC2)s1 | 13.3% | 8.28µM* | ? | -0.8%
Cc1cc(C)n(-c2nc(NC(C)(C)C)nc(NC(C)(C)C)n2)n1 | 3.8% | 15.8% | ? | 2.2%
